# Active and inactive are the calls of the source.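 Rule for the calls: active = inhibition above 20% together with a positive visual image hit; inconclusive = visual image hit but inhibition not above 20%; inactive = no visual image hit.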
# Assay: inhibitors of TNFa-induced NFkB p65 translocation, primary screen, imaging, HUVEC, MLSMR starter and 10KST1 sets (AID 438);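 note: compound added about 3h40 before a 20 min TNFalpha stimulation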;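 for inhibition: signal is the nuclear over cytoplasmic p65 intensity ratio per well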
# Settings: HUVEC TNFa-induced p65 nuclear translocation; cell count: measured here: nuclei count (cytotoxicity indicator), at 2.08 µM; inhibition: at 2 µM, stronger effect = higher value, 0% TNFa-plus-vehicle, 100% no-TNFa wells
SMILES,cell count,inhibition
CCCCc1n[nH]c2c1C(=O)CC(C)(C)C2,712,-28.4% (inactive)
Cc1ccc(NC(=O)c2ccco2)c(NC(=O)c2cccs2)c1,684,4.8% (inactive)
COc1ccc(NC(=O)CN2CCCCC2)cc1,494,-1.5% (inactive)
CCCCP(=O)(CCCC)c1ccccc1C(=O)O,404,-2.2% (inactive)
c1ccc2c(c1)CNc1ccccc1C2,526,-11.2% (inactive)
Cc1ccc(NC2=NC3(CCCCC3)N=C(N)N2)c(C)c1,530,-4.7% (inactive)
CCCOC(=O)c1ccc(-c2c(C)noc2-c2ccc(OC)cc2O)o1,162,-6.3% (inactive)
CCOC(=O)C1CCN(Cc2ccc(OC)c(C)c2OC)CC1,313,-1.3% (inactive)
CC1CCCC(C)N1C(=O)CSc1nnc(-c2cccs2)o1 (configuration not stated),400,-14% (inactive)
Cc1nc2ccccc2c2oc(C(=O)NCC3COc4ccccc4O3)cc12 (configuration not stated),532,7.6% (inactive)
O=C(c1ccccc1-c1nc(-c2ccccc2)no1)N1CCCC1,600,-8.6% (inactive)
COc1ccc(OC)c(C(C)NC=O)c1 (configuration not stated),438,3% (inactive)
CCSc1ccccc1C(=O)Nc1cccc(OC)c1,421,0.8% (inactive)
O=S(=O)(NCc1ccc(Cl)cc1)c1cnc[nH]1,468,5% (inactive)
Cc1ccc2oc(=O)c3cnn(CC(=O)NCCC(C)C)c3c2c1,618,-3.9% (inactive)
CCOC(=O)N1CCN(S(=O)(=O)c2ccc(OCC)c(C)c2)CC1,604,-11.1% (inactive)
Cc1cc(C(F)(F)F)nn1Cc1ccc(C(=O)NCc2ccco2)o1,597,-2.1% (inactive)
CC(=O)c1c(C)oc2ccc(NS(=O)(=O)c3ccc(O)c(C(=O)O)c3)cc12,380,8.9% (inactive)
Cc1ccc(S(=O)(=O)NC(=O)c2cc(C)n(CCCn3ccnc3)c2C)cc1,218,-2.9% (inactive)
CC(C)(O)C1=NOC(c2ccccc2)C1 (configuration not stated),647,-6.5% (inactive)
Cc1ccc(C(C(=O)NC2CCCCC2)N(C(=O)c2csnn2)C2CCCC2)o1 (configuration not stated),514,-8.3% (inactive)
COCCNC(=O)CC(NS(=O)(=O)c1ccc(NC(C)=O)cc1)C(C)C (configuration not stated),435,6.5% (inactive)
COc1ccccc1CN1CC(C(=O)NCc2cccnc2)CC1=O (configuration not stated),536,-8% (inactive)
O=C(NC1=NCCS1)NC12CC3CC(CC(C3)C1)C2,357,-3.3% (inactive)
CCc1nnc(NC(=O)C2CC(=O)N(Cc3ccco3)C2)s1 (configuration not stated),428,7.3% (inactive)
Cc1ccc2c(c1)nnn2C1CCN(C(=O)NC23CC4CC(CC(C4)C2)C3)CC1,471,-9.4% (inactive)

# From PubChem BioAssay
